Results filed as inconclusive are left out. Active and inactive are the calls of the source. Rule for the calls, unless noted: active = hit-call score of the fitted dose curve at least 0.9, where 1 is the maximum; inconclusive = response in the unintended direction; inactive = score below 0.9.
What was measured:
[1] = ATG_TCF_b_cat_CIS: Attagene CIS-FACTORIAL HepG2 Assay for human T-Cell-Factor with beta-catenin (TCF/b-cat) (AID 2282965; active = hit-call score of the fitted dose curve at least 0.9, where 1 is the maximum; inactive = score below 0.9); conditions: HepG2 TCF/beta-catenin cis-reporter transcription, actives raise or lower the signal
In short: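 HepG2, transient MRTU transfection, cis-element-driven reporters (endogenous TFs). 24 h compound exposure. Readout: reporter mRNA by RT-PCR + 6-FAM primer extension, HpaI digest, capillary electrophoresis. Gain/loss fit vs DMSO baseline.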

[2] = ATG_TGFb_CIS: Attagene CIS-FACTORIAL HepG2 Assay for human Transforming Growth Factor (TGF) (AID 2282967; active = hit-call score of the fitted dose curve at least 0.9, where 1 is the maximum; inactive = score below 0.9); conditions: HepG2 Attagene CIS TGFb reporter, mRNA transcription; actives raise or lower the signal
In short: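 Transient MRTU transfection of HepG2 (FuGene 6). Dose 24 h. TriZol RNA, oligo(dT) RT, PCR, 6-FAM primer extension, HpaI cut, CE. Bidirectional fit, DMSO = baseline.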

[3] = ATG_VDRE_CIS: Attagene CIS-FACTORIAL HepG2 Assay for human Vitamin D Receptor Element (VDRE) (AID 2282968; active = hit-call score of the fitted dose curve at least 0.9, where 1 is the maximum; inactive = score below 0.9); conditions: HepG2 VDRE cis-reporter transcription, actives raise or lower the signal
In short: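 Cell-based multiplexed reporter format in human liver HepG2 cells, 24 h post-dose. Fluorescence from capillary electrophoresis of reporter cDNA gives the signal, with DMSO as negative control and baseline.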

[4] = biological target: Nuclear receptor subfamily 1 group I member 3 (Homo sapiens) (UniProt Q14994); assay: ATG_CAR_TRANS: Attagene TRANS-FACTORIAL HepG2 Assay for human Constitutive Androstane Receptor (CAR) (AID 2282969); conditions: HepG2 Attagene TRANS-FACTORIAL CAR reporter;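 note: activators raise reporter mRNA above DMSO so AC50 marks induction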
Chain of Nuclear receptor subfamily 1 group I member 3 (Homo sapiens) (Q14994 whole entry, looked up, the tested form may be a part): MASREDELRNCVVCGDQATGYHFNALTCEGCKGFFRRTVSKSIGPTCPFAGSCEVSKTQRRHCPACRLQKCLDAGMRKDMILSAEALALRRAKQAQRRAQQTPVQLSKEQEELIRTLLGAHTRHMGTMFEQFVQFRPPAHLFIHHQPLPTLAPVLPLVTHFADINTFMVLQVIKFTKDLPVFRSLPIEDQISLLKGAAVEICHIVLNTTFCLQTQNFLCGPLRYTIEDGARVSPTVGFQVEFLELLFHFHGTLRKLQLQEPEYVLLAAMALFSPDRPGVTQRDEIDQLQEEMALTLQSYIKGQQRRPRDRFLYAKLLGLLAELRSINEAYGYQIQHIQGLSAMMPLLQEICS
In short: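 HepG2 cells transiently transfected with GAL4-UAS reporter units; TRANS format reads activity of exogenous chimeric NR-Gal4 protein. After 24 h dosing, reporter mRNA quantified by RT-PCR, 6-FAM labelling and capillary electrophoresis; gain of signal fitted against DMSO.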

[5] = biological target: Estrogen receptor (Homo sapiens) (UniProt P03372); assay: ATG_ERa_TRANS: Attagene TRANS-FACTORIAL HepG2 Assay for human Estrogen Receptor alpha (ERa) (AID 2282970); conditions: HepG2 Attagene TRANS ERa GAL4 reporter, mRNA
Chain of Estrogen receptor (Homo sapiens) (P03372 whole entry, looked up, the tested form may be a part): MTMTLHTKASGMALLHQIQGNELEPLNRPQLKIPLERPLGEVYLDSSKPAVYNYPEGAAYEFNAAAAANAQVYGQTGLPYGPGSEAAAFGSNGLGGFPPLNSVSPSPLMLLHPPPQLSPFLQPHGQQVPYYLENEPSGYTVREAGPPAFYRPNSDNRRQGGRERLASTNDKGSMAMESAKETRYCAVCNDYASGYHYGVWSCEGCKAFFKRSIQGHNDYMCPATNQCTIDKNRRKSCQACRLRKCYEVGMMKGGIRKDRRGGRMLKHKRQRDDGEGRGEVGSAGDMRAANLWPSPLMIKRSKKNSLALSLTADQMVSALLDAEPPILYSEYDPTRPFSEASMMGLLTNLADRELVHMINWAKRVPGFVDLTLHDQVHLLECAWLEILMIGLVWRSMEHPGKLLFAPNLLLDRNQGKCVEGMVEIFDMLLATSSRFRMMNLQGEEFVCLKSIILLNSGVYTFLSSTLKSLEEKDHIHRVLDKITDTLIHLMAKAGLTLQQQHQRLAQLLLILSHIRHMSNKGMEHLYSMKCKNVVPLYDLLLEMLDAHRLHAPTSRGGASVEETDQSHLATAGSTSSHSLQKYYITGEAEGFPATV
In short: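 HepG2 cells transiently transfected with multiplexed GAL4-UAS reporter units read out chimeric NR-Gal4 activity. After 24 h compound exposure, reporter mRNA was quantified by RT-PCR, 6-FAM labeling, HpaI digestion and capillary electrophoresis, relative to DMSO.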

[6] = biological target: X-box-binding protein 1 (Homo sapiens) (UniProt P17861); assay: ATG_Xbp1_CIS: Attagene CIS-FACTORIAL HepG2 Assay for human X-box Binding Protein 1 (XBP1) (AID 2282972; active = hit-call score of the fitted dose curve at least 0.9, where 1 is the maximum; inactive = score below 0.9); conditions: HepG2 XBP1 cis-element reporter, Attagene multiplex; actives raise or lower the signal
Chain of X-box-binding protein 1 (Homo sapiens) (P17861 whole entry, looked up): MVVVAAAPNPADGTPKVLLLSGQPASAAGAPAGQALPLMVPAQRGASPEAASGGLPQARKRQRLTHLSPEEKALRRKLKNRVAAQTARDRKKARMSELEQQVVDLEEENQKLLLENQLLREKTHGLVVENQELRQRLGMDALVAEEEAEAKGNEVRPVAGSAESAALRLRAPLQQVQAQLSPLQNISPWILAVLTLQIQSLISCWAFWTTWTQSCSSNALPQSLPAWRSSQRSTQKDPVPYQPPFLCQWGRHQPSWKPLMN
In short: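 HepG2 cells transiently transfected with cis-regulated multiple reporter transcription units; endogenous transcription factor activity measured 24 hours after chemical dosing. Reporter mRNA quantified by RT-PCR, 6-FAM primer extension, HpaI digestion and capillary electrophoresis; bidirectional fitting versus DMSO.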

[7] = ATG_M_19_TRANS: Attagene TRANS-FACTORIAL HepG2 Assay for M19 Transcription Factor (Internal Marker) (AID 2282974); conditions: HepG2 Attagene TRANS-FACTORIAL M19 internal marker reporter
In short: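 Fluorescence of 6-FAM-labelled reporter cDNA fragments, separated by capillary electrophoresis, served as the readout. These derived from HepG2 cells carrying transfected GAL4-UAS reporter units after 24 h dosing, with DMSO as negative control.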

[8] = ATG_Hpa5_TRANS: Attagene TRANS-FACTORIAL HepG2 Assay for human GAL4-Hpa5 Hepatocyte Transcription Factor Basal Promoter (AID 2282975); conditions: HepG2 Attagene GAL4-Hpa5 transcription reporter;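 note: hits are increases in reporter mRNA over DMSO baseline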
In short: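 Basal-promoter GAL4 background control within the HepG2 trans-factorial panel of transiently transfected reporter units. Reporter mRNA is measured 24 h after dosing by RT-PCR and capillary electrophoresis, fitted for gain of signal versus DMSO.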

[9] = biological target: Glucocorticoid receptor (Homo sapiens) (UniProt P04150); assay: ATG_GR_TRANS: Attagene TRANS-FACTORIAL HepG2 Assay for human Glucocorticoid Receptor (GR) (AID 2282978); conditions: HepG2 Attagene TRANS GR reporter, mRNA transcription;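 note: activators score as hits since higher reporter transcript over DMSO is fitted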
Chain of Glucocorticoid receptor (Homo sapiens) (P04150 whole entry, looked up, the tested form may be a part): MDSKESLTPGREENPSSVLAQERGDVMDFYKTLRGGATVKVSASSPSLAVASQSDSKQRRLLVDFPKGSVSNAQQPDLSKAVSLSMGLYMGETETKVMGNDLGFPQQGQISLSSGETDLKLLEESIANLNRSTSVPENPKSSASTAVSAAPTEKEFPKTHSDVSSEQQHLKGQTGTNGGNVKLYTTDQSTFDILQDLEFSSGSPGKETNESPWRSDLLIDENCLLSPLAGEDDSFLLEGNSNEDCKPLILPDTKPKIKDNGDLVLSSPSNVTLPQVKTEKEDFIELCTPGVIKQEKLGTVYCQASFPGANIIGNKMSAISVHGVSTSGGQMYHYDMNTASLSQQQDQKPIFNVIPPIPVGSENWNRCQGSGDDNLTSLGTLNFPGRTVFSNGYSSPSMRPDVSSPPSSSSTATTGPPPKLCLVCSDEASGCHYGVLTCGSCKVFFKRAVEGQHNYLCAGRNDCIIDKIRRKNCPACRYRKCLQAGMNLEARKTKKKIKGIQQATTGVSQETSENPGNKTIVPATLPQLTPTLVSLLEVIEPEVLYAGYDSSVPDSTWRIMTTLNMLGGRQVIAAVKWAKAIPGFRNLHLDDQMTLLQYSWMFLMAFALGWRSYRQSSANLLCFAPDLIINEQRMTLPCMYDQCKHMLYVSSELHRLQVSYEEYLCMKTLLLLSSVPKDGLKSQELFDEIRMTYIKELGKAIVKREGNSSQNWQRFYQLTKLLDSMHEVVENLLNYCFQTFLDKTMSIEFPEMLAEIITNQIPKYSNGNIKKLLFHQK
In short: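 Fluorescent capillary-electrophoresis quantitation of reporter mRNA is the readout, taken 24 h after dosing human HepG2 cells carrying transiently transfected GAL4-UAS reporter units activated by chimeric NR-GAL4 fusions; activity scored as induction over DMSO.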

[10] = biological target: Oxysterols receptor LXR-beta (Homo sapiens) (UniProt P55055); assay: ATG_LXRb_TRANS: Attagene TRANS-FACTORIAL HepG2 Assay for human Liver X Receptor beta (LXRb) (AID 2282981); conditions: HepG2 Attagene TRANS GAL4-LXRb reporter, mRNA
Chain of Oxysterols receptor LXR-beta (Homo sapiens) (P55055 whole entry, looked up, the tested form may be a part): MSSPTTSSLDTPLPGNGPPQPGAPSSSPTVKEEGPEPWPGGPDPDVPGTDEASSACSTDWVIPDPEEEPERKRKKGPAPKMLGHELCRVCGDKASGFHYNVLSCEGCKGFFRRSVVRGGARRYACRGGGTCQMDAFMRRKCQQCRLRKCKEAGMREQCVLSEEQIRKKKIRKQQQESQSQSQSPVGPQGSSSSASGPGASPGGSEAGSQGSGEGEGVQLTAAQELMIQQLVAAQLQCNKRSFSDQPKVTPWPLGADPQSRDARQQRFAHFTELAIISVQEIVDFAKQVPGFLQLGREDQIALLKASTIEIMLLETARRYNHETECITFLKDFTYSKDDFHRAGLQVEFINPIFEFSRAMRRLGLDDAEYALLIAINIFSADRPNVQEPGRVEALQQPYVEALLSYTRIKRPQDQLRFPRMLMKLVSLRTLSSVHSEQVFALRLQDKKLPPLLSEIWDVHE
In short: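 Gain-of-signal mRNA reporter endpoint, DMSO as negative control. Transiently transfected HepG2 cells carrying the NR-Gal4 chimera and GAL4-UAS reporter units were treated 24 h; transcripts quantified by RT-PCR and capillary electrophoresis fluorescence.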

[11] = biological target: Hepatocyte nuclear factor 4-alpha (Homo sapiens) (UniProt P41235); assay: ATG_HNF4a_TRANS: Attagene TRANS-FACTORIAL HepG2 Assay for human Hepatocyte Nuclear Factor 4 alpha (HNF4a) (AID 2282982); conditions: HepG2 HNF4a transactivation reporter, mRNA readout
Chain of Hepatocyte nuclear factor 4-alpha (Homo sapiens) (P41235 whole entry, looked up, the tested form may be a part): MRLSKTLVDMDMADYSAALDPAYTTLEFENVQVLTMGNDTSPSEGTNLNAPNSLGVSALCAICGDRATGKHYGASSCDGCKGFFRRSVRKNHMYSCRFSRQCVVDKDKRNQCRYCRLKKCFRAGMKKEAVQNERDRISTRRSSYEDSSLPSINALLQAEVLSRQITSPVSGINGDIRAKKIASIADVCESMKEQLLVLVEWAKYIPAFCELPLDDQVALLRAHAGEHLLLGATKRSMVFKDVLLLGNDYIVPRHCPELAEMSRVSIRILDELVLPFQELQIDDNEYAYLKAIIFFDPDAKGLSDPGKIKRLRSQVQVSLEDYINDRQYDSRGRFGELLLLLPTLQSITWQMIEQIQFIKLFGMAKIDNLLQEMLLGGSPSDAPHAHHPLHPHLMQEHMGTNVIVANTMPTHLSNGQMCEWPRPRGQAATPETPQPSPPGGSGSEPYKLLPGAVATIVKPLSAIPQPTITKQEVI
In short: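 Gain-of-signal mRNA induction, relative to DMSO vehicle, was read after 24 h compound treatment of HepG2 cells bearing transfected GAL4-UAS reporters. Detection used RT-PCR, 6-FAM primer extension and capillary electrophoresis.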

[12] = biological target: Steroid hormone receptor ERR1 (Homo sapiens) (UniProt P11474); assay: ATG_ERRa_TRANS: Attagene TRANS-FACTORIAL HepG2 Assay for human Estrogen-Related Receptor alpha (ERRa) (AID 2282971); conditions: HepG2 Attagene TRANS reporter, ERRa transactivation
Chain of Steroid hormone receptor ERR1 (Homo sapiens) (P11474 whole entry, looked up, the tested form may be a part): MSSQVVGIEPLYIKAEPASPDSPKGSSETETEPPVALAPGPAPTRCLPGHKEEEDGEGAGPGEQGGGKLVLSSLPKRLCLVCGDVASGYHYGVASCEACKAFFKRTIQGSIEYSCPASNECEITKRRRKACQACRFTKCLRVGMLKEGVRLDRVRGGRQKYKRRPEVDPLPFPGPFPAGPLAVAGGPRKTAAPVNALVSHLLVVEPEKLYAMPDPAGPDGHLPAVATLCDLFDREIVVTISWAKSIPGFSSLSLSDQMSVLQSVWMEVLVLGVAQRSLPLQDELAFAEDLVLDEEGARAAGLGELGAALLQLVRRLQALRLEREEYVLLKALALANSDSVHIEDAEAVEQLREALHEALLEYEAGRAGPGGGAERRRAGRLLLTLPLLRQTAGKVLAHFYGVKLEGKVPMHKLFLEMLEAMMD
In short: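 HepG2 cells transiently transfected with GAL4-UAS reporter units and chimeric NR-Gal4 constructs; after 24 hour compound incubation, reporter mRNA quantified by RT-PCR, fluorescent labelling and capillary electrophoresis, gain of signal versus DMSO.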

[13] = biological target: Estrogen-related receptor gamma (Homo sapiens) (UniProt P62508); assay: ATG_ERRg_TRANS: Attagene TRANS-FACTORIAL HepG2 Assay for human Estrogen-Related Receptor gamma (ERRg) (AID 2282977); conditions: HepG2 Attagene TRANS reporter, ERRg transactivation;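 note: hits increase reporter signal over DMSO so potencies reflect activators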
Chain of Estrogen-related receptor gamma (Homo sapiens) (P62508 whole entry, looked up, the tested form may be a part): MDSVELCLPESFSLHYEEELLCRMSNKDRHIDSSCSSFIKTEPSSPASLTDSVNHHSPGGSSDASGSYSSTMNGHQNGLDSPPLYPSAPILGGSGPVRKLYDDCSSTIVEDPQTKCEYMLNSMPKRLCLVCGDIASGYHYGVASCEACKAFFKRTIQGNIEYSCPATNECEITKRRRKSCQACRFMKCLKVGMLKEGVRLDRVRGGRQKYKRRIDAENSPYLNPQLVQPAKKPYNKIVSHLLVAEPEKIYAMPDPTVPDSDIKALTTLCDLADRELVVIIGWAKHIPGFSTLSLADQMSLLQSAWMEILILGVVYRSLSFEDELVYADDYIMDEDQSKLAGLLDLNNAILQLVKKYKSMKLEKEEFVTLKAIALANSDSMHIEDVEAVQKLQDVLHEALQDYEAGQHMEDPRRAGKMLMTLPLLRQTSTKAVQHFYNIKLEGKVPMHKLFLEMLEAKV
In short: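 Transient HepG2 transfectants, 24 h compound exposure, GAL4-UAS reporter mRNA by RT-PCR/6-FAM labelling/capillary electrophoresis; positive direction vs DMSO.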

[14] = ATG_M_06_TRANS: Attagene TRANS-FACTORIAL HepG2 Assay for M06 Transcription Factor (Internal Marker) (AID 2282983); conditions: HepG2 Attagene TRANS M06 internal marker reporter
In short: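 HepG2 cells transiently transfected with GAL4-UAS multiple reporter units, dosed 24 h. Reporter RNA reverse-transcribed, PCR-amplified, 6-FAM-labeled, HpaI-digested and quantified by capillary electrophoresis; this internal-marker signal fitted upward relative to DMSO.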

[15] = biological target: Bile acid receptor (Homo sapiens) (UniProt Q96RI1); assay: ATG_FXR_TRANS: Attagene TRANS-FACTORIAL HepG2 Assay for Farnesoid X Receptor (FXR) (AID 2282979); conditions: HepG2 Attagene TRANS FXR-GAL4 reporter transcription;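 note: hits raise reporter mRNA above DMSO so AC50 marks FXR activation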
Chain of Bile acid receptor (Homo sapiens) (Q96RI1 whole entry, looked up, the tested form may be a part): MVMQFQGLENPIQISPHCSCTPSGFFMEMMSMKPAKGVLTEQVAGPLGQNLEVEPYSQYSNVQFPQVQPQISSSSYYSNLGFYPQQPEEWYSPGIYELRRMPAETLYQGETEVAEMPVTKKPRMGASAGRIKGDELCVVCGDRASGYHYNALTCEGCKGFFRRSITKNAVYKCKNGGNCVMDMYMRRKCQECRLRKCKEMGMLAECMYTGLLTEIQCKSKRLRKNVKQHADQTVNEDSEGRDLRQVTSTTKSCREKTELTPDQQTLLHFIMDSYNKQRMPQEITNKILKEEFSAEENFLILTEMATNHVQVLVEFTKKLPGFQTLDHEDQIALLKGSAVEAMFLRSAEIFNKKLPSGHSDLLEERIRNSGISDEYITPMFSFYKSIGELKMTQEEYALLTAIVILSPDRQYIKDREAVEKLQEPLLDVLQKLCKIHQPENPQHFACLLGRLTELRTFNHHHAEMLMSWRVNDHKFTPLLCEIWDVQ
In short: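 HepG2 cells were transiently transfected with GAL4-UAS reporters driven by chimeric NR-Gal4 proteins and dosed for 24 h. Reporter mRNA was quantified by RT-PCR, fluorescent labelling, HpaI digestion and capillary electrophoresis, with gain of signal scored versus DMSO.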

[16] = ATG_M_32_TRANS: Attagene TRANS-FACTORIAL HepG2 Assay for M32 Transcription Factor (Internal Marker) (AID 2282984); conditions: HepG2 Attagene TRANS M32 internal marker reporter
In short: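 Capillary electrophoresis of 6-FAM-labelled reporter fragments gives the signal; data fitted for gain over DMSO negative control. Source: HepG2 cells bearing transient multiple reporter transcription units, 24 h exposure.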

[17] = biological target: Androgen receptor (Homo sapiens) (UniProt P10275); assay: ATG_AR_TRANS: Attagene TRANS-FACTORIAL HepG2 Assay for human Androgen Receptor (AR) (AID 2282973); conditions: HepG2 Attagene TRANS-FACTORIAL AR reporter transcription
In short: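 HepG2 cells transiently transfected with AR-Gal4 chimera and GAL4-UAS reporter units; chemical exposure 24 h. Reporter mRNA quantified by RT-PCR with fluorescent labelling and capillary electrophoresis; gain-of-signal fitted against DMSO.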

SMILES: O=c1n(Cl)c(=O)n(Cl)c(=O)n1Cl
- outcome [1]: inactive
- outcome [2]: inactive
- outcome [3]: inactive
- outcome [4]: inactive
- outcome [5]: inactive
- outcome [6]: inactive
- outcome [7]: inactive
- outcome [8]: inactive
- outcome [9]: inactive
- outcome [10]: inactive
- outcome [11]: inactive

SMILES: COC(=O)NS(=O)(=O)c1ccc(N)cc1
- outcome [1]: inactive
- outcome [2]: inactive
- outcome [3]: inactive
- outcome [4]: inactive
- outcome [12]: inactive
- outcome [6]: inactive
- outcome [13]: inactive
- outcome [10]: inactive
- outcome [14]: inactive

SMILES: CCOc1nc(F)cc2nc(S(=O)(=O)Nc3c(Cl)cccc3Cl)nn12
- outcome [1]: inactive
- outcome [2]: inactive
- outcome [3]: inactive
- outcome [4]: inactive
- outcome [6]: inactive
- outcome [7]: inactive
- outcome [8]: inactive
- outcome [9]: inactive
- outcome [15]: inactive
- outcome [10]: inactive
- outcome [11]: inactive
- outcome [16]: inactive

SMILES: COCc1cnc(C2=NC(C)(C(C)C)C(=O)N2)c(C(=O)O)c1 (stereo unspecified)
- outcome [1]: inactive
- outcome [2]: inactive
- outcome [3]: inactive
- outcome [4]: inactive
- outcome [6]: inactive
- outcome [17]: inactive
- outcome [8]: inactive
- outcome [9]: inactive
- outcome [15]: inactive
- outcome [10]: inactive
- outcome [11]: inactive
- outcome [14]: inactive
- outcome [16]: inactive

SMILES: CC1(C)C(C(=O)OC(C#N)c2cccc(Oc3ccccc3)c2)C1(C)C (stereo unspecified)
- outcome [1]: inactive
- outcome [2]: inactive
- AC50 [3]: 6.46 µM (active)
- outcome [4]: inactive
- AC50 [5]: 21.3 µM (active)
- outcome [6]: inactive
- outcome [8]: inactive
- outcome [13]: inactive
- outcome [15]: inactive
- outcome [10]: inactive
- outcome [11]: inactive
- outcome [14]: inactive
- outcome [16]: inactive

SMILES: CC1(C)CON(Cc2ccccc2Cl)C1=O
- outcome [1]: inactive
- outcome [2]: inactive
- AC50 [3]: 13.2 µM (active)
- outcome [4]: inactive
- AC50 [5]: 66.7 µM (active)
- outcome [6]: inactive
- outcome [7]: inactive
- outcome [8]: inactive
- outcome [10]: inactive
- outcome [11]: inactive
- outcome [16]: inactive

SMILES: Nc1c(Cl)c(Cl)nc(C(=O)O)c1Cl
- outcome [1]: inactive
- outcome [2]: inactive
- outcome [5]: inactive
- outcome [6]: inactive
- outcome [7]: inactive
- outcome [8]: inactive
- outcome [9]: inactive
- outcome [10]: inactive
- outcome [11]: inactive
- outcome [16]: inactive

SMILES: O=P(O)(O)CCCl
- outcome [1]: inactive
- outcome [2]: inactive
- outcome [3]: inactive
- outcome [5]: inactive
- outcome [6]: inactive
- outcome [15]: inactive
- outcome [10]: inactive
- outcome [11]: inactive
- outcome [14]: inactive
- outcome [16]: inactive

SMILES: CC(C)Nc1nc(Cl)nc(NC(C)C)n1
- outcome [1]: inactive
- outcome [2]: inactive
- outcome [3]: inactive
- outcome [4]: inactive
- outcome [5]: inactive
- outcome [12]: inactive
- outcome [6]: inactive
- outcome [8]: inactive
- outcome [10]: inactive
- outcome [11]: inactive
- outcome [14]: inactive
- outcome [16]: inactive

— PubChem BioAssay (EPA / NIEHS)
